In all, about 33,000 sequences were measured (“normalized occupancy”: median about 0.075, highest 2% from about 0.095 on). The entries come from a sample that favours the highest values as a whole.
Molecular target: MaxL homodimer (Homo sapiens, UniProt P61244 1-160)
Assay: universal protein-binding microarray (PBM); PBS-based mixture, 10 nM His-tagged protein dimer, 2% milk, 200 ng/uL BSA, 50 ng/uL salmon testes DNA, 0.02% TX-100; detection with Alexa 488 anti-His antibody;; high values mean tight binding
Conditions: protein: recombinant; tags: C-terminal His-tag (pET21a); chain copies: 2; dsDNA, one strand shown
Summary of the method: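 Binding occupancy is a fluorescence intensity normalised to the intensity of the highest-ranked sequence word. Those intensities came from 8-mers on Agilent 4 x 44 K 'all 10-mer' universal arrays incubated with 10 nM His-tagged protein dimer. Bound protein was detected with 10 ng/μL fluorophore-conjugated anti-His antibody before scanning on a GenePix 4400A.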

Sequence of MaxL homodimer (P61244 whole entry): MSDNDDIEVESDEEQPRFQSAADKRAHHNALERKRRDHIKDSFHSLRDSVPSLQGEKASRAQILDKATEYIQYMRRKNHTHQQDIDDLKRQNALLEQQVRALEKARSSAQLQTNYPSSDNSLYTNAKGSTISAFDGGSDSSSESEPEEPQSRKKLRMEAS

**Q.** How did the binding signal turn out when AACTCATC was run?
**A.** Its binding signal is 0.0815 normalized occupancy.

**Q.** How did the binding signal turn out when AGGCACAC was run?
**A.** The binding signal was 0.0801 normalized occupancy.

**Q.** AGGTTTTA was tested. Which binding signal did it give?
**A.** Its binding signal is 0.0742 normalized occupancy.

**Q.** ATCCCCCC was tested. Which binding signal did it give?
**A.** Its binding signal is 0.0808 normalized occupancy.

**Q.** With ACGATCAA as the sequence, how does the binding signal read?
**A.** Its binding signal is 0.0748 normalized occupancy.

**Q.** Which binding signal does the source give for ACCATTAG here?
**A.** Its binding signal is 0.0781 normalized occupancy.

**Q.** AACCCATT was tested. Which binding signal did it give?
**A.** The binding signal was 0.0783 normalized occupancy.

**Q.** CATGCCCA was tested. Which binding signal did it give?
**A.** Its binding signal is 0.0953 normalized occupancy.

**Q.** For CTTAAGCA, which binding signal is on record?
**A.** Its binding signal is 0.077 normalized occupancy.

**Q.** For GTCCACAA, which binding signal is on record?
**A.** The binding signal was 0.0768 normalized occupancy.

**Q.** For ATCGTGCG, which binding signal is on record?
**A.** Its binding signal is 0.0851 normalized occupancy.

**Q.** CGAATAAA was tested. Which binding signal did it give?
**A.** Its binding signal is 0.0729 normalized occupancy.

**Q.** With GGGTGGGA as the sequence, how does the binding signal read?
**A.** The binding signal was 0.085 normalized occupancy.

**Q.** GGCCACGA was tested. Which binding signal did it give?
**A.** Its binding signal is 0.0815 normalized occupancy.

**Q.** With AACGTTGT as the sequence, how does the binding signal read?
**A.** Its binding signal is 0.0817 normalized occupancy.

**Q.** For CCCACAAA, which binding signal is on record?
**A.** The binding signal was 0.075 normalized occupancy.

**Q.** Which binding signal does the source give for ACGCCACA here?
**A.** The binding signal was 0.0778 normalized occupancy.

**Q.** With ATTTACGC as the sequence, how does the binding signal read?
**A.** Its binding signal is 0.0786 normalized occupancy.

**Q.** With ACACATGC as the sequence, how does the binding signal read?
**A.** Its binding signal is 0.137 normalized occupancy.

**Q.** TACTAATA was tested. Which binding signal did it give?
**A.** Its binding signal is 0.0814 normalized occupancy.

**Q.** For AACATGAC, which binding signal is on record?
**A.** Its binding signal is 0.0831 normalized occupancy.

**Q.** How did the binding signal turn out when GGGTGGAC was run?
**A.** The binding signal was 0.0796 normalized occupancy.

**Q.** For ACCATGAG, which binding signal is on record?
**A.** Its binding signal is 0.0976 normalized occupancy.

**Q.** ATGTGGTG was tested. Which binding signal did it give?
**A.** The binding signal was 0.0894 normalized occupancy.

**Q.** With AAACCTTA as the sequence, how does the binding signal read?
**A.** The binding signal was 0.0742 normalized occupancy.

**Q.** With ACGATTTC as the sequence, how does the binding signal read?
**A.** Its binding signal is 0.0741 normalized occupancy.

**Q.** How did the binding signal turn out when CATGCGCG was run?
**A.** The binding signal was 0.11 normalized occupancy.

**Q.** Which binding signal does the source give for AGTCACAG here?
**A.** Its binding signal is 0.0732 normalized occupancy.

**Q.** Which binding signal does the source give for CCATGTGC here?
**A.** Its binding signal is 0.209 normalized occupancy.

**Q.** Which binding signal does the source give for ATGCCACA here?
**A.** The binding signal was 0.0905 normalized occupancy.

**Q.** Which binding signal does the source give for ATGCGTGA here?
**A.** The binding signal was 0.0965 normalized occupancy.

**Q.** How did the binding signal turn out when CACGTTGA was run?
**A.** Its binding signal is 0.115 normalized occupancy.

**Q.** With ATGTTCAG as the sequence, how does the binding signal read?
**A.** The binding signal was 0.0809 normalized occupancy.

**Q.** TAAGAGTA was tested. Which binding signal did it give?
**A.** The binding signal was 0.0797 normalized occupancy.

**Q.** How did the binding signal turn out when TATGTGAA was run?
**A.** The binding signal was 0.0871 normalized occupancy.

**Q.** For CGGCAGCC, which binding signal is on record?
**A.** The binding signal was 0.0724 normalized occupancy.

**Q.** Which binding signal does the source give for ACTGTAAT here?
**A.** The binding signal was 0.0778 normalized occupancy.

**Q.** For CGCCACGC, which binding signal is on record?
**A.** Its binding signal is 0.0953 normalized occupancy.

**Q.** ATCATATA was tested. Which binding signal did it give?
**A.** Its binding signal is 0.0893 normalized occupancy.

**Q.** Which binding signal does the source give for AACACAGC here?
**A.** Its binding signal is 0.0787 normalized occupancy.

**Q.** CCCACCCA was tested. Which binding signal did it give?
**A.** Its binding signal is 0.0925 normalized occupancy.

**Q.** CTGCGTGC was tested. Which binding signal did it give?
**A.** Its binding signal is 0.0861 normalized occupancy.

**Q.** With ATAAGTAA as the sequence, how does the binding signal read?
**A.** Its binding signal is 0.0793 normalized occupancy.

**Q.** ACACCACG was tested. Which binding signal did it give?
**A.** Its binding signal is 0.0983 normalized occupancy.

**Q.** For ACCTGTAA, which binding signal is on record?
**A.** Its binding signal is 0.0823 normalized occupancy.

**Q.** Which binding signal does the source give for ACATGTCA here?
**A.** Its binding signal is 0.0911 normalized occupancy.

**Q.** GATGTTAC was tested. Which binding signal did it give?
**A.** Its binding signal is 0.0818 normalized occupancy.

**Q.** CCACGCTA was tested. Which binding signal did it give?
**A.** The binding signal was 0.0973 normalized occupancy.

**Q.** With ACAATGAA as the sequence, how does the binding signal read?
**A.** Its binding signal is 0.0787 normalized occupancy.

**Q.** Which binding signal does the source give for GTACGGGA here?
**A.** Its binding signal is 0.0747 normalized occupancy.

**Q.** With AGTCTCGA as the sequence, how does the binding signal read?
**A.** The binding signal was 0.0741 normalized occupancy.

**Q.** CCATGCTA was tested. Which binding signal did it give?
**A.** Its binding signal is 0.0945 normalized occupancy.

**Q.** For AATGCCTA, which binding signal is on record?
**A.** Its binding signal is 0.0747 normalized occupancy.

**Q.** AGCATATC was tested. Which binding signal did it give?
**A.** The binding signal was 0.0822 normalized occupancy.

**Q.** Which binding signal does the source give for ACACCACC here?
**A.** Its binding signal is 0.086 normalized occupancy.

**Q.** With CCTATGCG as the sequence, how does the binding signal read?
**A.** The binding signal was 0.0749 normalized occupancy.

**Q.** For CCGAGTAG, which binding signal is on record?
**A.** Its binding signal is 0.0732 normalized occupancy.

**Q.** With AGCATGAA as the sequence, how does the binding signal read?
**A.** Its binding signal is 0.0874 normalized occupancy.

**Q.** How did the binding signal turn out when GCATAAAA was run?
**A.** Its binding signal is 0.0781 normalized occupancy.

**Q.** How did the binding signal turn out when AGACGACA was run?
**A.** Its binding signal is 0.0751 normalized occupancy.

**Q.** Which binding signal does the source give for AGGCGCGC here?
**A.** The binding signal was 0.0762 normalized occupancy.

**Q.** CAACGTTA was tested. Which binding signal did it give?
**A.** Its binding signal is 0.0767 normalized occupancy.

**Q.** For ATATGGCA, which binding signal is on record?
**A.** Its binding signal is 0.098 normalized occupancy.

**Q.** How did the binding signal turn out when ACACGCTA was run?
**A.** Its binding signal is 0.0915 normalized occupancy.

**Q.** GAGGAAGA was tested. Which binding signal did it give?
**A.** Its binding signal is 0.075 normalized occupancy.

**Q.** Which binding signal does the source give for ATTATGAC here?
**A.** The binding signal was 0.0798 normalized occupancy.

**Q.** With CGTTGAGC as the sequence, how does the binding signal read?
**A.** Its binding signal is 0.0723 normalized occupancy.

**Q.** CTATAGTA was tested. Which binding signal did it give?
**A.** Its binding signal is 0.0737 normalized occupancy.

**Q.** With AAGACATG as the sequence, how does the binding signal read?
**A.** The binding signal was 0.0912 normalized occupancy.

**Q.** For ATAGCATC, which binding signal is on record?
**A.** Its binding signal is 0.0799 normalized occupancy.

**Q.** ATTCTATG was tested. Which binding signal did it give?
**A.** Its binding signal is 0.0827 normalized occupancy.

**Q.** AGACACGC was tested. Which binding signal did it give?
**A.** Its binding signal is 0.0922 normalized occupancy.

**Q.** For CGTCACTC, which binding signal is on record?
**A.** Its binding signal is 0.074 normalized occupancy.

**Q.** How did the binding signal turn out when AGGTGGAG was run?
**A.** Its binding signal is 0.0827 normalized occupancy.

**Q.** Which binding signal does the source give for AAACAGTG here?
**A.** The binding signal was 0.0728 normalized occupancy.

**Q.** Which binding signal does the source give for ACCGTGCA here?
**A.** Its binding signal is 0.0786 normalized occupancy.

**Q.** Which binding signal does the source give for CCGTGTGC here?
**A.** Its binding signal is 0.0858 normalized occupancy.

**Q.** With CCGATGAC as the sequence, how does the binding signal read?
**A.** The binding signal was 0.0747 normalized occupancy.

**Q.** For ACACGAGT, which binding signal is on record?
**A.** The binding signal was 0.0979 normalized occupancy.

**Q.** How did the binding signal turn out when ATGCATCC was run?
**A.** Its binding signal is 0.0863 normalized occupancy.

**Q.** For ACACGTTG, which binding signal is on record?
**A.** Its binding signal is 0.128 normalized occupancy.

**Q.** Which binding signal does the source give for AAGACAGG here?
**A.** The binding signal was 0.0727 normalized occupancy.

**Q.** Which binding signal does the source give for GCATGACC here?
**A.** The binding signal was 0.0988 normalized occupancy.

**Q.** How did the binding signal turn out when CCACGCAA was run?
**A.** The binding signal was 0.0865 normalized occupancy.

**Q.** For CACCCACC, which binding signal is on record?
**A.** Its binding signal is 0.0828 normalized occupancy.

**Q.** For GTGGGGCA, which binding signal is on record?
**A.** The binding signal was 0.0781 normalized occupancy.
